# Measured values published in PubChem BioAssay AID1508600 (Functional Genomics Laboratory (NCATS/FGL), 2020).
# The whole screen tested about 53,000 sequences, of which about 3,700 (7%) were called active. The full list was thinned out, with actives kept by preference. A number with no mark means an inactive call.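 Rule for the calls: active = gene knockdowns whose robust z-score for IL-1 alpha signal is at least 2 or at most -2, so actives lie on both sides; inactive = the rest.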
# Experiment: Components of the Cytosolic LPS Sensing Pathway: Gene Identification via Genome-wide siRNA Screen;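 note: robust z of the log signal after scaling to non-targeting control siRNA wells of the plate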
# Details: RAW264.7 macrophages, IL-1a HTRF, actives lie on both sides, screened at 100 nM (by protocol), cells primed 5 h with Pam3CSK4 first
# Method in brief: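 Cells (RAW264.7, 1×10^4 per well) were transfected with siRNA at 100 nM and cultured 48h at 37 degrees C. Pam3CSK4 was added for 5 hours; LipidA transfection followed for 24 hour. IL-1a was then measured by HTRF.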
row,Sequence,z-score
1,CCUAGAUGACACUUGGGUGTT against Nup35,-1.4
2,GGCAACAGUGAAAGAUGAATT against Acnat2,0.0608
3,GGCUCUCUGAGGAUUCGAATT against 4930544M13Rik,-0.209
4,GGCUAUGAAAGUGACAAUCTT against Tsen15,-2.74 (active)
5,GGAGUUCAAUCCAACAAAATT against Atxn2l,-1.4
6,GGCAUCUUCAUCAAGGAUUTT against Sf3a1,-1.1
7,CGAGGAGCCUGAAAUAUGGTT against Exosc2,-2.42 (active)
8,GGUCAGAAGAGUUUGCUAATT against Sgms2,0.552
9,GGUGCAGGCCAUGAUUUACTT against C1qtnf4,2.65 (active)
10,GGUCAAAGGGAAACAAGUUTT against Creb3l4,-2.02 (active)
11,CCUCAUUGUUUUAUACCCUTT against Olfr1140,0.309
12,GCCGGAUAACAUCAGACACTT against Rmnd1,-0.146
13,GGGACUACCAUUUGUUAAUTT against Tktl1,0.751
14,GGAUCUGGAAUCACUGUUUTT against Lmnb2,-0.451
15,GGAAGGAAGAAGACAAUAATT against Nudt16l1,-0.438
16,GGUUCAGUAUAUCAUCUCUTT against Zfp335,2.69 (active)
17,GGCCAAACUAAUGUUUUUCTT against Prox2,-0.594
18,CCCAAAGCCCUUUUAAACUTT against Hmbs,0.301
19,CGACCUUAAGCUAAGCAGUTT against Aff3,1.18
20,GGGUAUCUGAUUUAUAAGCTT against Mageh1,-0.371
21,CCAGAUCCUAAAGUCUUUATT against Trpd52l3,0.677
22,GGCCCAAGAGAAUAUCCAGTT against Gm6460,0.281

row,Sequence,z-score
1,GCCGUUUGUACCUUGUCAGTT against 4933430I17Rik,-3.01 (active)
2,GGGACAAGGCCUCGAUAUUTT against Ggps1,0.958
3,GGAGAAACUUCUUUAAAGCTT against 5830427D03Rik,0.573
4,GGUGAAUUUGAUUGAUGAGTT against Ccnl2,-2.3 (active)
5,CGUGUGAAGUAAAGAUGUUTT against Mrpl57,0.212
6,GGUUGUAUUGGAUAUCAAGTT against Ceacam2,0.953
7,GCCCUGAUGCAAGCUUGUGTT against Gprin3,0.193
8,GGCUUCCUACCUAAGGCUUTT against Bora,-0.924
9,GGAGUUCAAAGAUGCAAUUTT against Zfyve27,2.33 (active)
10,GCAAGAAGUAAUCAACUUUTT against Cnot9,-0.997
11,GGCUUUAUCAGAUCCAACCTT against Tmem108,2.47 (active)
12,GCAAGAAGUAUUUUCAGUATT against Galnt4,1.34
13,GGAUUCAAGUUCUCACCGATT against Serpina6,-0.462
14,CGGUUCUGGGAAUUCUUUGTT against Olfr624,-2.11 (active)
15,GGAGCAUUGCCUUUUAAAGTT against Psph,-0.474
16,GCAUGUUUAGAACUAGCUCTT against Zfp87,0.76
17,CGAGUUUGUAAUGAUGCUATT against Cabp4,2.51 (active)
18,GGUACUGGACCAAAUUGCUTT against Ppp1r15b,2.26 (active)
19,GCAACUCAGCUGUUGUGAGTT against Ifitm2,2.99 (active)
20,GGCAAAGUGAGUAAGACAGTT against Habp2,0.0806
21,GGAAAAAUUGCUUCUGACCTT against Rad51b,-1.17
22,GGUUCUUGGUUUACAUAAGTT against Slc39a12,-1.23

row,Sequence,z-score
1,GCCGGCUGUAUUCAGUACGTT against Hoxc9,3.06 (active)
2,GGGACCUUUCCUGACCUAUTT against Ppdpf,-0.362
3,GGAAAAAUUUAGACAGCACTT against Csrp2,0.132
4,GCUAAACAGACAACUCAACTT against Rufy2,1.04
5,GCAUAUAACCGAGUUGAUUTT against Cdcp1,0.183
6,GGAAGACCUUCUUAAACACTT against Prokr2,1.26
7,GGAAGGUCAAAGUCCUUUATT against Pitpnm2,-0.685
8,GUCUUCUCUGCCUGUCUGATT against Lce3c,-0.0986
9,GGUAGACAGAGAAGAUAAATT against Slc35f5,-2.01 (active)
10,GGUUCCAUAACCUGUGUCATT against Fbxo28,0.272
11,GCUAUGUGGGAAGUUUCAUTT against Tmem263,0.924
12,GGAGAAGAUAGAAGCUGAGTT against Rad23a,-1.66
13,GGACUUUCUUAACUACACUTT against Slc2a3,0.865
14,GGACUGUGAACAACUUUCGTT against Tcim,-1.07
15,GGGCAAACUCUAUAAUCAGTT against BC023105,0.337
16,GGUUCUACAUGUGAAACAATT against Zfp143,-2.15 (active)
17,GGUCUUCCAAGGUCAGAAGTT against Cyp2d10,1.5
18,GGAUUCUUCAUUUCUAGUGTT against C1qtnf6,0.231
19,CGGUUAGACAGUGCACCAATT against Dnm1,0.4
20,GAGUUGUACUCUUCACUAUTT against Olfr497,-2.6 (active)
21,GGAGGCUCUACUUUUGUAGTT against Olfr611,-2.16 (active)
22,GGAUCUCGCUGGCAAUAAUTT against Gpr45,-0.222

row,Sequence,z-score
1,GGAUGAGAGGUAAAGUAACTT against Nptxr,0.802
2,CCGCUGCAUAGCAUGUACATT against Dusp23,0.901
3,CCCAAUUAGGCUAUGCUAATT against Amfr,2.27 (active)
4,GGAAAAAAGAGAGGUCAGATT against Meox1,-1.02
5,GGAAGAUACUAAUAGAGUATT against Enpep,-0.00304
6,CGAGAUUGUGCUGAUAGAGTT against Nptx2,0.533
7,GCAAAUUUUAUAUGCGACUTT against Glipr1,-0.561
8,GGUGUGAUGGAGUUCUUAUTT against Ndufs1,-0.94
9,GCGUAGGUUACGUUCAAGGTT against Ermard,2.74 (active)
10,CGGACACACUUUGUUAUUATT against 4833420G17Rik,0.198
11,GGCCAAGCUAUAAGAAAUGTT against Cntnap2,0.201
12,GGAUAUGUCAGCAUAUGUGTT against Yeats4,-0.583
13,GGAGCUUCUUGACCUCGUGTT against Frmd4a,0.184
14,GGUCGUUCAGAAGCACCAGTT against Aldh16a1,-1.31
15,GGUUUUGUACUUUCAUAGATT against Fam111a,0.523
16,GGGACGACUCUUUCUUAUGTT against Olfr1264,0.822
17,UCUCCUUCAUUCCAUGUAUTT against Olfr441,-2.18 (active)
18,CCCUAAUAGGUCAAUAAAGTT against Vmn1r71,-0.0066
19,GGACUGAUAUCAUUUCUGATT against Flacc1,-1
20,GGAAUACAUCGAGUAUCUCTT against Xab2,-1.43
21,GGGACAAAAACACAUGUACTT against Kif5c,0.773
22,GCUUCUAGGGACCUAUUAATT against Dhx30,-0.0854

row,Sequence,z-score
1,GCGCAUCUAUGAAAAAACATT against Cerk,-0.471
2,GCCAGAGAUUCCUCAACGATT against Rpp21,-2.48 (active)
3,GGUUCAGAUCCCUAAAAUATT against Ago4,-0.557
4,CGUACCAUGUAAAUUCUAUTT against Impa1,0.843
5,GCACUUUAAGAUCAACCGGTT against Bcar3,0.521
6,GGCUUCAAACACUUCCUUGTT against Sh2d4b,0.818
7,GGUUCAGAAUUUAACCUUATT against Phc3,3 (active)
8,GCGAGUGCUAACAUGAAAGTT against Sar1a,-0.0783
9,CGAGAUCAUCUCAAAUAUCTT against Man2a1,-0.0408
10,GGAAUUUGAAACUUACGGCTT against Oc90,0.379
11,GCCCGGUCCUUUACUACAUTT against Sdk1,0.595
12,CGAACACUCGUUAAAGAAATT against Krt23,0.247
13,GGGAACAGAAGUUGUGAGATT against Gulp1,1.5
14,GGAUCUGAAGGUGAUGUCATT against H2-Q10,-2.72 (active)
15,GGAGAUCCUCAAGGAGCAGTT against Park7,2.02 (active)
16,GCGAAGACGGAAGCAUAUUTT against Emc8,0.12
17,GGCUUCCUCAAGAACUUUCTT against Acly,0.0643
18,GGAUGAAAGAAAAGAAACUTT against Hoxd11,-0.335
19,GGGCACACCCAUGAAGACATT against Hnf1a,4.58 (active)
20,GGAUGAUGAAUUCACACACTT against Calr,3.18 (active)
21,CCGCGCCGUUGAUUCAUUUTT against Spata17,1.08
